# Measurements reported in PubChem BioAssay (NCI).
# This is part of a sample that, as a whole, favours compounds with a hit. Of some 83,000 tested, about 20% had one in any assay.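 Note: values are percent growth. 100 is the growth of untreated cells, values between 100 and 0 indicate rising inhibition; between -100 and 0 indicates cell death.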 Values without a mark were called inactive. Calls of active or inactive are those of the source. How the source made its calls: active means growth percent below 10; inactive means the rest.
# Key:
# Assay in all cases: NCI-60 one-dose screen, 48 h (100 = growth as untreated, 0 = no growth, -100 = all killed)
# Conditions in all cases: 10 µM unless noted
# SR leukemia = test system: SR leukemia
# RPMI-8226 leukemia = test system: RPMI-8226 leukemia
# OVCAR-8 ovarian = test system: OVCAR-8 ovarian
# OVCAR-5 ovarian = test system: OVCAR-5 ovarian
# OVCAR-4 ovarian = test system: OVCAR-4 ovarian
# SK-OV-3 ovarian = test system: SK-OV-3 ovarian
# IGROV1 ovarian = test system: IGROV1 ovarian
# OVCAR-3 ovarian = test system: OVCAR-3 ovarian
# HS 578T breast = test system: HS 578T breast
# NCI/ADR-RES ovarian = test system: NCI/ADR-RES ovarian
# T-47D breast = test system: T-47D breast
# BT-549 breast = test system: BT-549 breast
# MDA-MB-435 melanoma = test system: MDA-MB-435 melanoma
# SW-620 colon = test system: SW-620 colon
# MCF7 breast = test system: MCF7 breast
# HCT-116 colon = test system: HCT-116 colon
# HCC-2998 colon = test system: HCC-2998 colon
# KM12 colon = test system: KM12 colon
Structure (SMILES),growth (SR leukemia),growth (RPMI-8226 leukemia),growth (OVCAR-8 ovarian),growth (OVCAR-5 ovarian),growth (OVCAR-4 ovarian),growth (SK-OV-3 ovarian),growth (IGROV1 ovarian),growth (OVCAR-3 ovarian),growth (HS 578T breast),growth (NCI/ADR-RES ovarian),growth (T-47D breast),growth (BT-549 breast),growth (MDA-MB-435 melanoma),growth (SW-620 colon),growth (MCF7 breast),growth (HCT-116 colon),growth (HCC-2998 colon),growth (KM12 colon)
CCN(CC)CCOc1ccc(/C(=C(\C)Cc2ccc(OC)cc2)c2ccc(O)cc2)cc1,-52.4% (active),-33.2% (active),29%,69.3%,46.7%,64.5%,47.3%,46.7%,33.5%,53.1%,20.3%,56.7%,-67.8% (active),-25.2% (active),-14.8% (active),-34.8% (active),0.439% (active),32.4%
CC(C)(C#N)c1cc(C(=O)Nc2cc(Nc3ncccc3-c3ncnc4nc[nH]c34)ccc2F)cc(C(F)(F)F)c1,52.4%,40.6%,49.5%,32.1%,46.6%,91.1%,8.69% (active),70.1%,30.9%,52.2%,52%,71%,29.5%,37.5%,57.4%,15.4%,41.8%,43.7%
COc1cccc(C2C(C#N)=C(N)Oc3c2ccc2ccccc32)c1 (stereo unspecified),18.1%,20.7%,21.4%,40.5%,66.2%,40.1%,18.3%,-8.8% (active),52.1%,6.19% (active),69.5%,28.3%,6.77% (active),30.3%,10.8%,5.1% (active),23.6%,11.9%
C=CCn1c(SCC(=O)Nc2ccc(C(=O)/C=C/c3ccc(Cl)cc3)cc2)nnc1-c1ccccc1,82.5%,-16% (active),102%,95.3%,85.2%,98.2%,89.1%,90.2%,111%,93.7%,73%,71.3%,77.5%,98.4%,24.4%,-78.6% (active),96.4%,85.2%
CC(CN)[C@@H]1CC[C@]2(CO)CC[C@]3(C)[C@H](CC[C@@H]4[C@@]5(C)CCC(NCCO)C(C)(C)[C@@H]5CC[C@]43C)[C@@H]12 (stereo partly specified),-21.5% (active),0.0868% (active),75.8%,84.2%,77.3%,100%,71.4%,53.1%,58.7%,91.1%,77.5%,64.7%,31%,-60.9% (active),3.04% (active),6.92% (active),-26.8% (active),32.6%
C=C(c1ccc(C(=O)O)c(F)c1)c1cc2c(cc1C)C(C)(C)C=CC2(C)C,91.6%,26.3%,82.8%,111%,81.2%,73%,90.4%,92.5%,61.9%,83.1%,58.9%,87.4%,95.3%,110%,52.5%,85.4%,112%,66.6%
CCc1ccc(Cc2cnc(NC(=O)c3cc(C)oc3C)s2)cc1,19.5%,51%,52.9%,55.2%,54.7%,52.8%,43%,16.7%,23.6%,34.1%,34.4%,44.8%,-21.5% (active),18.3%,16.5%,20.4%,58.3%,22%
O=C(c1ccccc1)[C@@H](c1ccccc1)[C@]1(O)C(=O)Nc2ccccc21,102%,100%,92.6%,82.1%,98.7%,84%,98.4%,94.2%,93.3%,102%,85.2%,95%,98.4%,100%,92.4%,96.6%,104%,85.5%
C/C(=N\NC(=O)c1ccc(C(C)(C)C)cc1)c1ccc(O)cc1O,19.2%,28.5%,22.9%,39.9%,15%,27.7%,23.8%,6.18% (active),59.8%,10.3%,24.4%,31.2%,27.7%,29.9%,4.92% (active),18.5%,8.71% (active),22.8%
COc1cc2c(c(OC)c1OC)CCC(c1cccc(C(=O)Nc3ccc([N+](=O)[O-])cc3)c1)O2 (stereo unspecified),24.9%,9.24% (active),42%,84.3%,40.7%,78.4%,72.2%,56.5%,77.1%,38.2%,9.09% (active),27.4%,54.5%,77.7%,45.9%,40.4%,68.3%,57.7%
O=C(Nc1ncc(Cc2ccc(Cl)cc2)s1)c1ccc2c(c1)OCCO2,4.7% (active),20%,21.7%,37.1%,50%,33.4%,22.3%,2.45% (active),23.6%,10.9%,46.1%,38.1%,5.85% (active),35.4%,10.2%,9.61% (active),23.2%,12.7%
O=C1C(c2c(O)[nH]c3ncccc23)=Nc2ccccc21,82.5%,75.4%,84.4%,77.7%,80.4%,69.6%,-40.9% (active),75.8%,72.5%,82.7%,48.4%,70.6%,92.9%,102%,41%,48.5%,25.3%,69.5%
CN1CCN(c2ccc(Nc3ncc4[nH]c(=O)n(Cc5ccccc5N)c4n3)cc2)CC1,91%,105%,98.4%,79.1%,93.6%,81.3%,77.6%,102%,69.8%,102%,75.3%,97.8%,104%,95.3%,87.8%,91.5%,96.4%,101%
CCN1CCN(C(=O)[C@]23CC[C@@H](C)[C@H](C)[C@@H]2C2=CC[C@@H]4[C@@]5(C)C/C(=C/c6ccncc6)C(=O)C(C)(C)[C@@H]5CC[C@@]4(C)[C@]2(C)CC3)CC1,-12.8% (active),-29.5% (active),37.4%,34.2%,29.8%,70.2%,29.8%,11.2%,7.21% (active),27.4%,27.1%,52.2%,-51.1% (active),-22.6% (active),4.97% (active),-51.9% (active),-28.9% (active),5.49% (active)
O=C(Nc1ccccc1)Nc1ccccc1CNc1nc(Nc2ccc(OCCN3CCCC3)cc2)ncc1Cl,-6.4% (active),-0.283% (active),50.4%,106%,19.5%,86.1%,84.2%,2.33% (active),66.3%,71%,55.7%,74.8%,55.2%,73%,48.9%,45.7%,58.3%,43.7%
c1ccc2cc(Cn3cc[n+](Cc4ccc5ccccc5c4)c3)ccc2c1,22.3%,-0.408% (active),10.9%,43%,0.592% (active),33.2%,-2.69% (active),14.5%,58.8%,99.5%,-5.37% (active),2.35% (active),7.71% (active),58%,37.2%,41%,26.5%,-1.63% (active)
O=C1/C(=C/c2cccc([N+](=O)[O-])c2)COc2ccc(O)c(O)c21,8.03% (active),-24.7% (active),5.45% (active),-48.8% (active),15.3%,68.9%,-21.6% (active),-83.6% (active),6.86% (active),9.52% (active),-16.8% (active),-3.03% (active),-33.4% (active),-31.4% (active),1.76% (active),-74.8% (active),-85.2% (active),-45.7% (active)
